Data reported in the supplement of paper PMC6555819.

Key:
Test in all cases: PBM binding z-score (relative to random genomic background probes); higher = stronger binding; sequences stand for … in GC…GCGATTGACAGCGTAGAATGAAGG
[1] = tested on: RARb homodimer (NR concentration 270 nM)
How it was run: (§1)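 Binding z-scores take random background probes as their reference. They come from custom Agilent 4×180K protein-binding microarrays incubated 1 h with ligand-free nuclear receptor dimers, with antibodies against each partner (one per run) detecting binding. Scanned fluorescence was regression-normalized.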

[2] = tested on: RARg:RXRa (NR concentration 270 nM, RXRa partner concentration 90 nM)
How it was run: as §1

[3] = tested on: RARg homodimer (NR concentration 270 nM)
How it was run: as §1

[4] = tested on: RXRa DBDmut IVT, anti-RXR (DBD mutation: RXRa K156A/R161A, NR concentration 90 nM)
How it was run: as §1

[5] = tested on: RXRa homodimer (NR concentration 180 nM)
How it was run: as §1

[6] = tested on: THRa:RXRa (NR concentration 90 nM, RXRa partner concentration 90 nM)
How it was run: as §1

[7] = tested on: THRa homodimer (NR concentration 90 nM)
How it was run: as §1

[8] = tested on: VDR homodimer (NR concentration 270 nM)
How it was run: as §1

Sequence | PBM binding z-score [1] | PBM binding z-score [2] | PBM binding z-score [3] | PBM binding z-score [4] | PBM binding z-score [5] | PBM binding z-score [6] | PBM binding z-score [7] | PBM binding z-score [8]
TCTTGTAGATCAGCATGTTAAGAAAGCTGGCCAA | -0.787 | -0.255 | -0.411 | 0.518 | -0.151 | -0.548 | -0.975 | -0.468
CGAACTAGGTCAGAACAGGACAATGAAGGATGAT | 2.03 | 2.55 | 3.32 | 0.605 | 1.37 | 3.62 | 0.458 | 0.155
CCGACTGGGACAAAGGTTACCATACTCAGTACGA | 1.88 | 2.42 | 1.43 | 0.478 | 2.21 | 1.75 | 0.208 | -0.0207
TATACCGGGTCAAAGGCCAGAGTACGAATGTCGA | 3.15 | 4.74 | 4.08 | 1.38 | 5.91 | 3.36 | 0.712 | 1.98
CAAACTAGGTCTAAGGTCAAAGTCGAGCCAACCA | 4.24 | 4.86 | 4.08 | 2.51 | 5.24 | 4.1 | 4.5 | 3.63
CAAACTAGGTCCAGAGGTCAAAGTCCGCTTCCCG | 4.66 | 5.31 | 4.62 | 2.53 | 6.34 | 3.75 | 1.72 | 4.18
CCTACTGGGCCATCAGGTCATTGAAATCAACGTT | 2.46 | 1.85 | 2.14 | 0.155 | 1.18 | 3.07 | 2.88 | 1.02
